Source: PubChem BioAssay (Tox21)
Inconclusive results are not listed. Entries that show only a call come without a potency. Values without a mark were called inactive. Activity calls are given as the source filed them. Calls follow the shape of the dose curve; as a rule, active = well fitted activation curve with a large enough effect in the signal ratio in the repeat runs (not every such curve was filed as active); inconclusive = weak or mixed curves, or effect the other way; inactive = flat fitted curve, though single readings scatter; the % refers to the signal ratio.

target: Estrogen receptor beta (Homo sapiens) (UniProt Q92731); assay: qHTS assay to identify small molecule agonists of the estrogen receptor beta (ER-beta) signaling pathway (AID 1259377); details: ER-beta-UAS-bla HEK293T, beta-lactamase FRET ratio, 16 h; series mostly up to 92.4 µM
Sequence (Q92731 whole entry, looked up): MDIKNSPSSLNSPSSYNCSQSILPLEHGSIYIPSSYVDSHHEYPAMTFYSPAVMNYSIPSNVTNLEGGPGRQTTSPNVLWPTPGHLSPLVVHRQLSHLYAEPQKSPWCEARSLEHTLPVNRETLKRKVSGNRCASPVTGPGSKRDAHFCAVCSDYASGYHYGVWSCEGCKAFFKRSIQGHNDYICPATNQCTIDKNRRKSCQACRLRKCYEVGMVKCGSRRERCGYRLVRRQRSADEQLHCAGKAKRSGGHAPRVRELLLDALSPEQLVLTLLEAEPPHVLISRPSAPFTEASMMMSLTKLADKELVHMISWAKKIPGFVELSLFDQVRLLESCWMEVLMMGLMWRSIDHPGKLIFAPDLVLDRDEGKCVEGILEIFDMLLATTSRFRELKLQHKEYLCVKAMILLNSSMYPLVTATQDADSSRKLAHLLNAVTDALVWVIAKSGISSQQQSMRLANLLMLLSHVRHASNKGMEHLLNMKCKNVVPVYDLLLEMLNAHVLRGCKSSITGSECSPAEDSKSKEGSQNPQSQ
Excerpt: U.S. Tox21 Program National Center for Advancing Translational Sciences [NCATS] NIH Chemical Genomics Center [NCGC] U.S. Environmental Protection Agency [EPA] National Institutes of Environmental Health Sciences [NIEHS] National Toxicology Program [NTP] U.S. Food and Drug Administration [FDA] Tox21 Assay Overview: Estrogen receptor (ER), a nuclear hormone receptor, plays an important role in development, metabolic homeostasis and reproduction. Two subtypes of ER, ER-alpha and ER-beta, have similar expression patterns with some uniqueness in both types. Endocrine disrupting chemicals (EDCs) and their interactions with steroid hormone receptors like ER causes disruption of normal endocrine function. To identify the compounds that activate ER signaling, an ER beta-UAS-bla GripTite cell line (Life technologies, Madison, WI, USA) containing a beta-lactamase reporter gene under the control of an Upstream Activator Sequence (UAS) was used to screen Tox21 10K compound library.
Tox21 Assay Protocol Summary: ER-beta-UAS-bla HEK293T cells were dispensed at 2,000 cells/5 uL of assay medium containing 2% charcoal stripped FBS per well into black wall/clear-bottom 1536-well plates using a Multidrop Combi (ThermoFisher Scientific, Waltham, MA) dispenser. After the assay plates were incubated at a 37C and 5% CO2 for 6 hr, 23 nL of compounds dissolved in DMSO, positive controls or DMSO only was transferred to the assay plate by a Pintool station (Kalypsys, San Diego, CA). The plates were incubated at 37C and 5% CO2 for 16 hr. Then 1 uL of LiveBLAzerTM B/G FRET substrate was added using a BioRAPTR FRD (Flying Reagent Dispenser, Aurora Discovery, San Diego, CA). After the plates were incubated at room temperature for 2 hours, fluorescence intensity was measured by an Envision plate reader (PerkinElmer, Shelton, CT).

How did the Potency turn out when CC1C(=O)C[C@]2(C(C)C)C[C@H]12 (stereo not given in full) was run?
The Potency was “inactive”.

Which Potency does the source give for CCCCC(O)(Cn1cncn1)c1ccc(Cl)cc1Cl (stereo not given) here?
The Potency was “inactive”.

How did the Potency turn out when N#C/C(N)=C(/N)C#N was run?
Its Potency is “inactive”.

How did the Potency turn out when Nc1nc(=S)[nH][nH]1 was run?
Its Potency is “inactive”.

Which Potency does the source give for CCC(Cl)CCl (stereo not given) here?
Its Potency is “inactive”.

How did the Potency turn out when OC(c1ccc(Cl)cc1)(c1ccc(Cl)cc1)c1cccnc1 was run?
The Potency was “inactive”.

How did the Potency turn out when CC(C)(Cl)[N+](=O)[O-] was run?
Its Potency is “inactive”.

For CC(C)N(CCC(C(N)=O)(c1ccccc1)c1ccccn1)C(C)C (stereo not given), which Potency is on record?
Its Potency is “inactive”.

How did the Potency turn out when O=C(CBr)Nc1ccc(Cl)cc1C(=O)c1ccccc1F was run?
The Potency was “inactive”.

Which Potency does the source give for ClCC(Br)CBr (stereo not given) here?
Its Potency is “inactive”.

For C(=NC1CCCCC1)=NC1CCCCC1, which Potency is on record?
The Potency was “inactive”.

Which Potency does the source give for Nc1nc(N)nc(N)n1 here?
Its Potency is “inactive”.

How did the Potency turn out when CCOc1ccc(C(C)(C)COCc2cccc(Oc3ccccc3)c2)cc1 was run?
Its Potency is “inactive”.

For O=C(O)c1ccccc1C(=O)Nc1cccc2ccccc12, which Potency is on record?
Its Potency is “inactive”.

Which Potency does the source give for O=C(O)COc1ccc(Cl)cc1 here?
The Potency was “inactive”.

Which Potency does the source give for CCCCN=C=O here?
The Potency was “inactive”.

For O=C1CN=C(c2ccccc2)c2cc(Cl)ccc2N1CC1CC1, which Potency is on record?
The Potency was “inactive”.

For c1ccc(CN2CCNCC2)cc1, which Potency is on record?
Its Potency is “inactive”.

For COCC(C)N(C(=O)CCl)c1c(C)csc1C (stereo not given), which Potency is on record?
Its Potency is “inactive”.

For NC(=O)CI, which Potency is on record?
The Potency was “inactive”.

For C[C@H]1CNCCc2ccc(Cl)cc21, which Potency is on record?
The Potency was “inactive”.

C[N+](C)(C)CCCl was tested. Which Potency did it give?
The Potency was “inactive”.

C[C@@H]1CC[C@H]2[C@@H](C)C(=O)O[C@@H]3O[C@@]4(C)CC[C@@H]1[C@]32OO4 was tested. Which Potency did it give?
The Potency was “inactive”.

Which Potency does the source give for CCOP(=S)(OCC)SCn1nnc2ccccc2c1=O here?
Its Potency is “inactive”.

With ClCc1ccccc1 as the compound, how does the Potency read?
Its Potency is “inactive”.

Which Potency does the source give for CN1C(=O)NC(=O)C(C)(C2=CCCCC2)C1=O (stereo not given) here?
Its Potency is “inactive”.

How did the Potency turn out when CCCCCCCCCC(=O)O[C@H]1CC[C@H]2[C@@H]3CCC4=CC(=O)CC[C@@H]4[C@H]3CC[C@]12C was run?
The Potency was “inactive”.

With O=C1C(Cl)C(CCl)CN1c1cccc(C(F)(F)F)c1 (stereo not given) as the compound, how does the Potency read?
Its Potency is “inactive”.

Which Potency does the source give for CCc1ccc(C(=O)NN(C(=O)c2cc(C)cc(C)c2)C(C)(C)C)cc1 here?
Its Potency is “inactive”.

For Clc1cccc(SC2CCNCC2)n1, which Potency is on record?
The Potency was “inactive”.

How did the Potency turn out when C=CCC1([C@H](C)CCC)C(=O)NC(=O)NC1=O was run?
Its Potency is “inactive”.

For CCO[C@H]1O[C@@H]2OC3(C)CC[C@H]4[C@H](C)CC[C@@H]([C@H]1C)[C@@]24OO3, which Potency is on record?
The Potency was “inactive”.

NCC(CC(=O)O)c1ccc(Cl)cc1 (stereo not given) was tested. Which activation did it give?
Its activation is -2.59% [at 0.348 µM].

How did the Potency turn out when COc1nn(C(=O)NS(=O)(=O)c2ccccc2OC(F)(F)F)c(=O)n1C was run?
The Potency was “inactive”.

Which Potency does the source give for CCCC(Cn1cncn1)c1ccc(Cl)cc1Cl (stereo not given) here?
The Potency was “inactive”.

Cc1cc(=O)[nH]o1 was tested. Which Potency did it give?
The Potency was “inactive”.

How did the Potency turn out when COC(=O)C(Cl)C(=O)OC was run?
The Potency was “inactive”.

For CCCN(CC1CC1)c1c([N+](=O)[O-])cc(C(F)(F)F)cc1[N+](=O)[O-], which Potency is on record?
The Potency was “inactive”.

How did the Potency turn out when CCCN(CCC)c1c([N+](=O)[O-])cc(S(C)(=O)=O)cc1[N+](=O)[O-] was run?
The Potency was “inactive”.

With Cc1ccccc1CCl as the compound, how does the Potency read?
The Potency was “inactive”.
